The full ranking holds about 9,900 sequences; the median of “r (bound/input frequency ratio)” is about 0.7, and the highest 2% start at about 6.5. Only a selection was taken, and the highest values are over-represented in it overall.
B1: ENSMUSG00000061578.134|Ksr2|58:63;126:130;148:163;199:203 (ssRNA)
RNA: GGGAGUUCUACAGUCCGACGAUCGCUUCGAUAUCCGCAUGCUAAUGGCUUCCCCCAAAGUCCCGAGUCCUGAGAACCGGGGCUGUGGCAAGAGAGUUCUGCACACAUCUCUCUGUGGGGCUAGCAAUGCCGGGGUUAAGUUCUCCCUCGGUGAUGGAGACGGUCCUGGCAUACCAUGAUGGGUUACAUGGCACACACACACACACAAACUGUUUACAAUGGUCUCCCUGCCUCUCACGGGCACACAUCCAGGAGAAUGCACAUAGAGAGGUUCUGUGGUCUCUGCUGUCGCCUGGUGCUGAAUCUCUUGCGGUCGCACUAGUGUGGAAUUCUCGGGUGUCAAGG
B2: ENSMUSG00000029636.224|Wasf3|112:116;205:212 (ssRNA)
RNA: GGGAGUUCUACAGUCCGACGAUCGCUUCGAUAUCCGCAUGCUAUUGCAGAGGGACCAGGACACUGCCUUCCCUUAGGUGCAUUAUUUACGUGGCCUGCAGCUCUUAAUAUCUCUCACUGUUUAUGAAAAGAAAGAUUCAGAUCCGGGGUGACAUACACACAGUUGACAGGGAAUGCCUGUGGGAUAAUUAAAAAUGGUUUUUGCUCAUGAGUUUGGGAUGUCACCCAGCCGCCCACAUCGCCUGCUAACACACACGACGCCUGUCCGCUUGGCCAGCUAUCCUGUAACACCUGCCAGUAGUAGCUCUUGCGGUCGCACUAGUGUGGAAUUCUCGGGUGUCAAGG
B3: ENSMUSG00000031028.392|Tub (ssRNA)
RNA: GGGAGUUCUACAGUCCGACGAUCGCUUCGAUAUCCGCAUGCUAAGCUCCUGGUGAUAAUGCCUUUUCUUGACCACUGGCGCUGUGAACACAGGCUAAUGGACUUCAGAUACCAGGGCCCCGGGAUCACCUGGGUUAGCCUCUCCCACAGGAAGAUCCCUUACCCCUCAUCCCCUCUUCUUUUUGGUCCUUGGCUGGGUAGCAAAUUGGUGAGAAGAGCAGCCUAGUCUGUAAGAGUGCAGGGCAGCUGGAACCUUAGGCAGCUCCUCUGUAUGCUACCGGCUCCACACCCUAACACUCUCCACCUCUUGCGGUCGCACUAGUGUGGAAUUCUCGGGUGUCAAGG
B4: ENSMUSG00000029028.200|Lrrc47 (ssRNA)
RNA: GGGAGUUCUACAGUCCGACGAUCGCUUCGAUAUCCGCAUGCUAUGUACCAGCACACAGCUGCCAUCCCUCGAGCCACAGUGCCUGGUCCUAAGGACCCAGCAGCUGCACAGAGGACUUGGUGGCCCCGUGCCUUGCCAUCUGGCUGAGAAGAGAACCAGACCCUCAGCCUUCCCCCUCGACACCUUCUCGUUGGUGACCUCUGACCUUAAAGGACCAUUUCUACCUUCUGUAAAAGAACACCUGUUUGGGGUUGCGUGCGGCUUUCAUCCUAAGGCCGUGCGAGAGCCGUUAGCUGUCAGAACCUCUUGCGGUCGCACUAGUGUGGAAUUCUCGGGUGUCAAGG
B5: ENSMUSG00000061578.980|Ksr2 (ssRNA)
RNA: GGGAGUUCUACAGUCCGACGAUCGCUUCGAUAUCCGCAUGCUAAUCCAUGACUCAGAAUUUUCCAGAGACCCAAUCCCUCGGGGUCCACUUAGUGAUGGGACCAUACAAGAGUUUAUUUCCAAUUAGAGAAUUGGGUCAACUGGGAAAGGCUUCUUUCCUGGUAACCCUGCUACUGAUACUAUGUUGAAACAGGAAUCGACUCUAACUGCUUUUUGGCCUCUUCCCUGCACGGGAGUCUCAAAAUCAAGUUUUUACCCAGUGGCCUCUGGGAUCCACUCUCUCUACUCCUGAACUCUUAAAACCUCUUGCGGUCGCACUAGUGUGGAAUUCUCGGGUGUCAAGG
B6: ENSMUSG00000061578.705|Ksr2 (ssRNA)
RNA: GGGAGUUCUACAGUCCGACGAUCGCUUCGAUAUCCGCAUGCUAUUGAGGUGCCUUCCUGUAGUCUCUUGUGUCAUCUUCUUCUAAGACCACUAAUAACACCGCCUUUCUCCUUGAUCCGGGCCUCAGACCUCUUCAGAGAUUCUUUCUCUGAAUGUACGUGGGGGACUCCAACAGAUGUUGGGAGAAGACUCAAUAUGAGCAUACGGGGUCAUUGUUCAAUCCUGUAUCAAGACCUUGGAGUUGUCUAAGGCUGUGGGUUUUAAAUACCUGCUGCAGGCCUCCCAUCUCUGGCUCUUUGUUUCCUCUUGCGGUCGCACUAGUGUGGAAUUCUCGGGUGUCAAGG
B7: ENSMUSG00000058297.32|Spock2 (ssRNA)
RNA: GGGAGUUCUACAGUCCGACGAUCGCUUCGAUAUCCGCAUGCUACAAAUGGAUCCGGAAGUCAGUGCGGAGGACCCUGGCUCCAGUGGGGGAGGACUGGGGAGUGUGGCUUGUGUGUAUGUGUGAUAUGAGAUGUGUGUGUAUGAUGUGAGAUGUGAGUGUGUGAUGUGAGAUGUGUGUAUGUGAGAUGUGUGUGUGUGUGUGUGUGUGUGUGAUGUGAGUCACCCAAAGGUCCCUAUGUUAUUGAUUUUCAAAUGCACACUUUCACACACAAGGAUACACUAACAGACCAAAAUCAAUGAGAUCUCUUGCGGUCGCACUAGUGUGGAAUUCUCGGGUGUCAAGG
B8: ENSMUSG00000058297.33|Spock2|53:57;61:74;83:94;108:114;123:132;138:163 (ssRNA)
RNA: GGGAGUUCUACAGUCCGACGAUCGCUUCGAUAUCCGCAUGCUAGAUCCGGAAGUCAGUGCGGAGGACCCUGGCUCCAGUGGGGGAGGACUGGGGACACACGCUACACACAUACACACAUAUGAGAACACACACAUACAUGUGAGAUGUGACACACACAUGUGAGAACACACAUACUGAGAACACACACACACACACACACACACACAUGUGAGUCACCCAAAGGUCCCUAUGUUAUUGAUUUUCAAAUGCACACUUUCACACACAAGGAUACACUAACAGACCAAAAUCAAUGAGAUGUCCCUCUCUUGCGGUCGCACUAGUGUGGAAUUCUCGGGUGUCAAGG
B9: ENSMUSG00000058297.35|Spock2 (ssRNA)
RNA: GGGAGUUCUACAGUCCGACGAUCGCUUCGAUAUCCGCAUGCUAAGUGCGGAGGACCCUGGCUCCAGUGGGGGAGGACUGGGGAGUGUGGCUUGUGUGUAUGUGUGAUAUGAGAUGUGUGUGUAUGAUGUGAGAUGUGAGUGUGUGAUGUGAGAUGUGUGUAUGUGAGAUGUGUGUGUGUGUGUGUGUGUGUGUGAUGUGAGUCACCCAAAGGUCCCUAUGUUAUUGAUUUUCAAAUGCACACUUUCACACACAAGGAUACACUAACAGACCAAAAUCAAUGAGAUGUCCCUGAUCCUGCCCCUCUCUUGCGGUCGCACUAGUGUGGAAUUCUCGGGUGUCAAGG
B10: ENSMUSG00000058297.34|Spock2 (ssRNA)
RNA: GGGAGUUCUACAGUCCGACGAUCGCUUCGAUAUCCGCAUGCUAGAAGUCAGUGCGGAGGACCCUGGCUCCAGUGGGGGAGGACUGGGGAGUGUGGCUUGUGUGUAUGUGUGAUAUGAGAUGUGUGUGUAUGAUGUGAGAUGUGAGUGUGUGAUGUGAGAUGUGUGUAUGUGAGAUGUGUGUGUGUGUGUGUGUGUGUGUGAUGUGAGUCACCCAAAGGUCCCUAUGUUAUUGAUUUUCAAAUGCACACUUUCACACACAAGGAUACACUAACAGACCAAAAUCAAUGAGAUGUCCCUGAUCCUCUCUUGCGGUCGCACUAGUGUGGAAUUCUCGGGUGUCAAGG
B11: ENSMUSG00000058297.33|Spock2 (ssRNA)
RNA: GGGAGUUCUACAGUCCGACGAUCGCUUCGAUAUCCGCAUGCUAGAUCCGGAAGUCAGUGCGGAGGACCCUGGCUCCAGUGGGGGAGGACUGGGGAGUGUGGCUUGUGUGUAUGUGUGAUAUGAGAUGUGUGUGUAUGAUGUGAGAUGUGAGUGUGUGAUGUGAGAUGUGUGUAUGUGAGAUGUGUGUGUGUGUGUGUGUGUGUGUGAUGUGAGUCACCCAAAGGUCCCUAUGUUAUUGAUUUUCAAAUGCACACUUUCACACACAAGGAUACACUAACAGACCAAAAUCAAUGAGAUGUCCCUCUCUUGCGGUCGCACUAGUGUGGAAUUCUCGGGUGUCAAGG
B12: ENSMUSG00000058297.42|Spock2 (ssRNA)
RNA: GGGAGUUCUACAGUCCGACGAUCGCUUCGAUAUCCGCAUGCUAGUGGCUUGUGUGUAUGUGUGAUAUGAGAUGUGUGUGUAUGAUGUGAGAUGUGAGUGUGUGAUGUGAGAUGUGUGUAUGUGAGAUGUGUGUGUGUGUGUGUGUGUGUGUGAUGUGAGUCACCCAAAGGUCCCUAUGUUAUUGAUUUUCAAAUGCACACUUUCACACACAAGGAUACACUAACAGACCAAAAUCAAUGAGAUGUCCCUGAUCCUGCCCCUCAGCCCAACACCUGGAAUCCCUGCCCUGCCUAAUCAGCCCUACUCUUGCGGUCGCACUAGUGUGGAAUUCUCGGGUGUCAAGG
B13: ENSMUSG00000058297.34|Spock2|47:51;55:68;77:88;102:108;117:126;132:157 (ssRNA)
RNA: GGGAGUUCUACAGUCCGACGAUCGCUUCGAUAUCCGCAUGCUAGAAGUCAGUGCGGAGGACCCUGGCUCCAGUGGGGGAGGACUGGGGACACACGCUACACACAUACACACAUAUGAGAACACACACAUACAUGUGAGAUGUGACACACACAUGUGAGAACACACAUACUGAGAACACACACACACACACACACACACACAUGUGAGUCACCCAAAGGUCCCUAUGUUAUUGAUUUUCAAAUGCACACUUUCACACACAAGGAUACACUAACAGACCAAAAUCAAUGAGAUGUCCCUGAUCCUCUCUUGCGGUCGCACUAGUGUGGAAUUCUCGGGUGUCAAGG
B14: ENSMUSG00000058297.36|Spock2 (ssRNA)
RNA: GGGAGUUCUACAGUCCGACGAUCGCUUCGAUAUCCGCAUGCUAGAGGACCCUGGCUCCAGUGGGGGAGGACUGGGGAGUGUGGCUUGUGUGUAUGUGUGAUAUGAGAUGUGUGUGUAUGAUGUGAGAUGUGAGUGUGUGAUGUGAGAUGUGUGUAUGUGAGAUGUGUGUGUGUGUGUGUGUGUGUGUGAUGUGAGUCACCCAAAGGUCCCUAUGUUAUUGAUUUUCAAAUGCACACUUUCACACACAAGGAUACACUAACAGACCAAAAUCAAUGAGAUGUCCCUGAUCCUGCCCCUCAGCCCCUCUUGCGGUCGCACUAGUGUGGAAUUCUCGGGUGUCAAGG
B15: ENSMUSG00000058297.32|Spock2|59:63;67:80;89:100;114:120;129:138;144:169 (ssRNA)
RNA: GGGAGUUCUACAGUCCGACGAUCGCUUCGAUAUCCGCAUGCUACAAAUGGAUCCGGAAGUCAGUGCGGAGGACCCUGGCUCCAGUGGGGGAGGACUGGGGACACACGCUACACACAUACACACAUAUGAGAACACACACAUACAUGUGAGAUGUGACACACACAUGUGAGAACACACAUACUGAGAACACACACACACACACACACACACACAUGUGAGUCACCCAAAGGUCCCUAUGUUAUUGAUUUUCAAAUGCACACUUUCACACACAAGGAUACACUAACAGACCAAAAUCAAUGAGAUCUCUUGCGGUCGCACUAGUGUGGAAUUCUCGGGUGUCAAGG

The binders below were run against TDP-43 (Homo sapiens, UniProt Q13148 1-414) (assay: RNA Bind-n-Seq with designed 260-mer pool; 25 mM Tris-HCl, 150 mM KCl, 3 mM MgCl2, BSA (printed 500 mg/mL), 20 units/mL SUPERase IN; pH not stated; 500 nM RNA pool, 1 h, 4 C; TDP-43 5, 50, 500 nM; high values mean tight binding). Conditions: protein: recombinant; tags: SBP (GST cleaved off with PreScission; pGEX-GST-SBP).
TDP-43, sequence (Q13148 whole entry): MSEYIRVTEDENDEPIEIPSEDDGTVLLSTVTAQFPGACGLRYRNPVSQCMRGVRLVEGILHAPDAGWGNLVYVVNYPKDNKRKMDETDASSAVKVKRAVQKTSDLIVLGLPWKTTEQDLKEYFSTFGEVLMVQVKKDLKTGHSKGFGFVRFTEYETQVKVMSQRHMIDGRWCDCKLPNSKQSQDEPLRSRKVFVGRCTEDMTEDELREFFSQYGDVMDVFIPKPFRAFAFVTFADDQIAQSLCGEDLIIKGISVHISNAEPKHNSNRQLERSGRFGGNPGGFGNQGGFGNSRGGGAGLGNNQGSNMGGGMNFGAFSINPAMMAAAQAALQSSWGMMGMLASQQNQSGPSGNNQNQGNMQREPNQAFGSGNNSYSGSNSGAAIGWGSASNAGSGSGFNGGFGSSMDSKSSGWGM
Procedure, shortened: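 An in vitro-transcribed pool of 260-nt 3′ UTR oligos (500 nM) was incubated for 1 h at 4 °C with recombinant SBP-tagged TDP-43 at 5, 50 or 500 nM held on streptavidin beads. The buffer contained 25 mM Tris-HCl, 150 mM KCl, 3 mM MgCl2, BSA and SUPERase IN. Biotin-eluted bound RNA was sequenced, and binding, R, is each oligo's normalized read abundance in the bound sample over that in input.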
B1 was tested, and the binding signal was 1.51 R (bound/input frequency ratio).
With B2 the binding signal was 1.64 R (bound/input frequency ratio).
In the case of B3, the binding signal is reported as 0.459 R (bound/input frequency ratio).
With B4 the binding signal was 0.283 R (bound/input frequency ratio).
With B5 the binding signal was 0.19 R (bound/input frequency ratio).
In the case of B6, the binding signal is reported as 0.309 R (bound/input frequency ratio).
With B7 the binding signal was 7.46 R (bound/input frequency ratio).
B8 was tested, and the binding signal was 2.93 R (bound/input frequency ratio).
B9 was tested, and the binding signal was 8.03 R (bound/input frequency ratio).
B10 was tested, and the binding signal was 8.82 R (bound/input frequency ratio).
With B11 the binding signal was 8.02 R (bound/input frequency ratio).
With B12 the binding signal was 5.18 R (bound/input frequency ratio).
B13 was tested, and the binding signal was 2.69 R (bound/input frequency ratio).
In the case of B14, the binding signal is reported as 5.98 R (bound/input frequency ratio).
In the case of B15, the binding signal is reported as 3.96 R (bound/input frequency ratio).

Reference: article PMC12864922, “TDP-43 directly inhibits mRNA accumulation in neurites through modulation of mRNA stability”
